Here are results for 38 molecules from PubChem BioAssay (NCI).

Several values for one entry are separate records, joined by “and”; a condition that tells them apart may be missing. Equal values may be shown once. About 83,000 compounds went through this panel and 20% of them were active in at least one assay; those are over-represented in the sample as a whole.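 Cell lines were cultured in 96-well plates, exposed to a single compound concentration, and assessed for percent growth 48 hours later.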 Activity calls are given as the source filed them. Rule for the calls: active = growth percent below 10; inactive = the rest.

One test concerns NCI-H522 lung. The test is described as follows: NCI-60 one-dose screen, 48 h (100 = growth as untreated, 0 = no growth, -100 = all killed). The note with it: 10 µM unless noted.
Turning to `COc1ccc(NC2=C(I)C(=O)C(C)=C(C)C2=O)cc1`, the growth was 18.5% (inactive). Still for that read-out and setting: under `CC(=O)Nc1cccc(-n2c(COc3ccc(Br)cc3)nc3ccccc32)c1` stands 97.1% (inactive) and 108% (inactive); under `CCCSc1nnc(-c2sc3nc4ccccc4n3c2C)o1`, 100% (inactive); under `COc1cc(CNC(=O)C[C@H](C)CCC=C(C)C)ccc1OCc1cn(-c2ccccc2Cl)nn1`, 51.4% (inactive). The same measure, in the same setting: under `Cc1ccc(C(=O)Nc2cc(-n3ccnc3)cc(C(F)(F)F)c2)cc1-n1cc(-c2cnc3cccnn23)nn1` stands 102% (inactive); under `FC(F)(F)CN1CCN(CCn2c(C(F)(F)F)cc3c(Cl)ncnc32)CC1`, -79.3% (active). Still for that read-out and setting: the same measure for `Nc1nnc(-c2cncc(Br)c2)c(-c2c[nH]c3ccc(Br)cc23)n1`: 17.9% (inactive); for `Nc1cc(-c2c[nH]c3ccc(Cl)cc23)nc2cc(-c3c[nH]c4ccccc34)nn12`: -75% (active). Consider `CN(C)CCOc1ccc(C(=O)C2[C@H](c3ccc(Cl)cc3)[C@@H](c3ccccc3)NC23C(=O)Nc2ccc(Cl)cc23)cc1` (some centres undefined), for which the growth was -91.7% (active). With `O=C(NNC(=S)NC(=O)c1ccccc1)c1ccc(OCc2nc3ccc(Cl)cc3[nH]2)cc1`, the growth was 1.39% (active).

For the molecule `O=C(c1ccc(Cl)cc1)C1[C@H](c2ccccc2Cl)[C@@H](c2ccccc2)NC12C(=O)Nc1ccc(Br)cc12` (some centres undefined), the growth is -73.4% (active). On the same count and under the same terms, the same measure for `COc1ccc(CCC2NCCc3c(Br)c4c(c(OC)c32)OCO4)cc1` (centres undefined): 2.33% (active). Regarding `O=C(Nc1ccc(Br)cc1)Nc1ccc(-c2ccc3c(c2)NC(=O)/C3=C\c2ccc[nH]2)cc1`, the growth is 24.1% (inactive).

Turning to `O=C(Nc1ccc(S(=O)(=O)N2CCCCC2)cc1)C(Cl)Cl`, the growth is 98.4% (inactive). Same read-out and setting: under `O=C(N/N=C/c1ccc(Br)o1)c1[nH]c2ccc(Br)cc2c1-c1ccccc1` stands -61.5% (active).

`COc1cc(/C=C/C(=O)c2ccc(S(=O)(=O)NCCNc3nc(N(C)C)nc(N4CCOCC4)n3)cc2)cc(OC)c1OC`: the growth is -100% (active).

With `CCCCNC(=S)Nc1ccc(OCc2nc3ccc(Cl)cc3[nH]2)cc1`, the growth is -57.5% (active). As for `COc1ccc(-c2cc(C(=O)N=Nc3c(O)[nH]c4ccc(Cl)cc34)c3ccccc3n2)cc1OC`, the growth was 106% (inactive). Take `NS(=O)(=O)c1cccc(Nc2nc(SCC(=O)c3ccc(F)cc3)nc3ccccc23)c1`: the growth is -0.334% (active). Still for that read-out and setting: under `COc1ccc2[nH]c(O)c(N=Nc3nc(-c4ccccc4)cs3)c2c1` stands 8.94% (active).

On to `COc1ccc(OC)c(Cn2cc(C#N)c(N)c2C(=O)c2ccc(Br)cc2)c1`, for which the growth is -29% (active). Still for that read-out and setting: the same measure for `CC1=C(C)C(=O)C(N2CCSCC2)=CC1=O`: 94.3% (inactive).

With `N#Cc1c(-c2ccc(F)cc2)nc(SCc2ccc(F)cc2)nc1N1CCNCC1`, the growth was -70.4% (active).

For the molecule `COc1ccc2[nH]cc(-c3cc4nc(-c5cn(C)c6ncccc56)cc(N)n4n3)c2c1`, the growth is -58.7% (active).

Consider `O=C1Nc2ccccc2/C1=C\c1ccc(OCC(=O)c2ccc(Br)cc2)cc1`, for which the growth is 61.4% (inactive). Same read-out and setting: under `O=c1c(-c2nc(-c3ccccc3)c(-c3ccccc3)[nH]2)coc2ccc(F)cc12` stands 71.7% (inactive); under `Cc1ccccc1Nc1nnc(-c2c[nH]c3ccccc23)o1`, -23.2% (active); under `O=CNc1cccc(-n2cnc3cc(-c4ccc(O)cc4)ccc32)c1`, -6.53% (active).

Turning to `CC1(C)CC(=O)C2=C(C1)OC(N)=C(c1nc3ccccc3[nH]1)C2c1ccc(Cl)cc1` (centres undefined), the growth is 55% (inactive) and 111% (inactive). Same read-out and setting: under `CN1C(=O)/C(=C\C(=O)c2cc3ccccc3oc2=O)c2ccccc21` stands -68.8% (active). The same measure, in the same setting: under `Cc1ccc(C2CC(c3ccc(NC(=S)Nc4ccccc4)cc3)=NN2c2ccc(S(N)(=O)=O)cc2)cc1` (centres undefined) stands 15.8% (inactive); under `COc1cc(CNC(=O)[C@]23CCC(C)(C)CC2C2=CCC4[C@@]5(C)CCC(OC(C)=O)C(C)(C)C5CC[C@@]4(C)[C@]2(C)CC3)ccc1OCc1cn(-c2ccc(Cl)cc2Cl)nn1` (some centres undefined), 88.9% (inactive). On to `Nc1ccc(-c2ccc3ncnc(N4CCc5cc(F)c(Cl)cc54)c3c2)cn1`, for which the growth was 15.4% (inactive).

A further test has as its system A549/ATCC NSCLC. Described as above. Particulars: 10 µM unless noted.
Consider `COc1ccc(NC2=C(I)C(=O)C(C)=C(C)C2=O)cc1`, for which the growth is 83.8% (inactive). Still for that read-out and setting: the same measure for `CC(=O)Nc1cccc(-n2c(COc3ccc(Br)cc3)nc3ccccc32)c1`: 115% (inactive) and 108% (inactive); for `CCCSc1nnc(-c2sc3nc4ccccc4n3c2C)o1`: 99.8% (inactive). On the same count and under the same terms, under `COc1cc(/C=N/NC(=O)c2ccc(OCc3nc4ccc(C)cc4[nH]3)cc2)cc(OC)c1OC` stands 28.4% (inactive). On the same count and under the same terms, under `COc1cc(CNC(=O)C[C@H](C)CCC=C(C)C)ccc1OCc1cn(-c2ccccc2Cl)nn1` stands 64.1% (inactive); under `Cc1ccc(C(=O)Nc2cc(-n3ccnc3)cc(C(F)(F)F)c2)cc1-n1cc(-c2cnc3cccnn23)nn1`, 101% (inactive); under `O=C(Nc1ccc(Cl)c(C(F)(F)F)c1)N1CCN(c2cc(-c3cn(-c4ccccc4)nc3-c3cccc(O)c3)ccn2)CC1`, 14.7% (inactive). Take `FC(F)(F)CN1CCN(CCn2c(C(F)(F)F)cc3c(Cl)ncnc32)CC1`: the growth was 98.8% (inactive). The same measure, in the same setting: the same measure for `COc1cccc(C(N)=Nc2ccc(OCCCCCCCCn3cncn3)cc2)c1`: 24.6% (inactive). Still for that read-out and setting: under `Nc1nnc(-c2cncc(Br)c2)c(-c2c[nH]c3ccc(Br)cc23)n1` stands 49.2% (inactive). Take `Nc1cc(-c2c[nH]c3ccc(Cl)cc23)nc2cc(-c3c[nH]c4ccccc34)nn12`: the growth was -8.14% (active). As for `CN(C)CCOc1ccc(C(=O)C2[C@H](c3ccc(Cl)cc3)[C@@H](c3ccccc3)NC23C(=O)Nc2ccc(Cl)cc23)cc1` (some centres undefined), the growth is -77.9% (active). On the same count and under the same terms, the same measure for `O=C(NNC(=S)NC(=O)c1ccccc1)c1ccc(OCc2nc3ccc(Cl)cc3[nH]2)cc1`: -29.2% (active); for `O=C(c1ccc(Cl)cc1)C1[C@H](c2ccccc2Cl)[C@@H](c2ccccc2)NC12C(=O)Nc1ccc(Br)cc12` (some centres undefined): -41.7% (active); for `COc1ccc(CCC2NCCc3c(Br)c4c(c(OC)c32)OCO4)cc1` (centres undefined): 24.2% (inactive).

Take `O=C(Nc1ccc(Br)cc1)Nc1ccc(-c2ccc3c(c2)NC(=O)/C3=C\c2ccc[nH]2)cc1`: the growth is 37.7% (inactive). Still for that read-out and setting: under `O=C(Nc1ccc(S(=O)(=O)N2CCCCC2)cc1)C(Cl)Cl` stands 104% (inactive); under `O=C(N/N=C/c1ccc(Br)o1)c1[nH]c2ccc(Br)cc2c1-c1ccccc1`, -4.05% (active).

With `COc1cc(/C=C/C(=O)c2ccc(S(=O)(=O)NCCNc3nc(N(C)C)nc(N4CCOCC4)n3)cc2)cc(OC)c1OC`, the growth was 26.5% (inactive). Take `CCCCNC(=S)Nc1ccc(OCc2nc3ccc(Cl)cc3[nH]2)cc1`: the growth is 52.7% (inactive).

In the case of `COc1ccc(-c2cc(C(=O)N=Nc3c(O)[nH]c4ccc(Cl)cc34)c3ccccc3n2)cc1OC`, the growth was 111% (inactive). The same measure, in the same setting: under `NS(=O)(=O)c1cccc(Nc2nc(SCC(=O)c3ccc(F)cc3)nc3ccccc23)c1` stands 28.1% (inactive). On to `COc1ccc2[nH]c(O)c(N=Nc3nc(-c4ccccc4)cs3)c2c1`, for which the growth was 2.49% (active). Still for that read-out and setting: under `COc1ccc(OC)c(Cn2cc(C#N)c(N)c2C(=O)c2ccc(Br)cc2)c1` stands 46.4% (inactive); under `CC1=C(C)C(=O)C(N2CCSCC2)=CC1=O`, 99.3% (inactive); under `COc1ccc2[nH]cc(-c3cc4nc(-c5cn(C)c6ncccc56)cc(N)n4n3)c2c1`, -25.9% (active).

Take `O=C1Nc2ccccc2/C1=C\c1ccc(OCC(=O)c2ccc(Br)cc2)cc1`: the growth is 58.4% (inactive). For `Nc1nn2c(-c3cc4ccccc4oc3=O)ccnc2c1N=Nc1ccccc1`, the growth was 100% (inactive). As to `O=c1c(-c2nc(-c3ccccc3)c(-c3ccccc3)[nH]2)coc2ccc(F)cc12`, the growth is 40% (inactive). Take `O=CNc1cccc(-n2cnc3cc(-c4ccc(O)cc4)ccc32)c1`: the growth was 42.9% (inactive). The same measure, in the same setting: the same measure for `CC1(C)CC(=O)C2=C(C1)OC(N)=C(c1nc3ccccc3[nH]1)C2c1ccc(Cl)cc1` (centres undefined): 64.6% (inactive) and 115% (inactive); for `CN1C(=O)/C(=C\C(=O)c2cc3ccccc3oc2=O)c2ccccc21`: 78.3% (inactive). Take `Cc1cc(N=C(N)c2ccccc2)ccc1OCCCCCCCCn1ccnc1`: the growth was 15% (inactive). With `Cc1ccc(C2CC(c3ccc(NC(=S)Nc4ccccc4)cc3)=NN2c2ccc(S(N)(=O)=O)cc2)cc1` (centres undefined), the growth was 15.1% (inactive).

In the case of `COc1cc(CNC(=O)[C@]23CCC(C)(C)CC2C2=CCC4[C@@]5(C)CCC(OC(C)=O)C(C)(C)C5CC[C@@]4(C)[C@]2(C)CC3)ccc1OCc1cn(-c2ccc(Cl)cc2Cl)nn1` (some centres undefined), the growth is 93.1% (inactive). Same read-out and setting: under `Nc1ccc(-c2ccc3ncnc(N4CCc5cc(F)c(Cl)cc54)c3c2)cn1` stands 14.2% (inactive).
